Assay results as given in PubChem BioAssay (NCATS).
Records with an inconclusive call do not appear. Activity calls are given as the source filed them. Calls follow the shape of the dose curve; as a rule, active = well fitted inhibition curve with a large enough effect; inconclusive = small, poorly fitted or top-dose-only effect; inactive = flat fitted curve, though single readings scatter.

What was measured:
Test in all cases: qHTS profiling for inhibitors of Plasmodium falciparum proliferation (AID 504749); also: nearly all actives have a fitted effect of over 60% in size
[1] = tested on: AA1029; conditions: P. falciparum in erythrocytes, SYBR Green DNA, 72 h; series mostly up to 12.8 µM
In short: (§1)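 Fluorescence of SYBR Green-bound parasite DNA, read at 485/535 nm, served as the growth measure. Infected erythrocytes were cultured with compound 72 h; artemisinin (0.29 uM) and DMSO wells defined the normalization range.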

[2] = tested on: ATS95; conditions: P. falciparum in erythrocytes, SYBR Green DNA, 72 h; series mostly up to 12.8 µM
In short: as §1

[3] = tested on: C2A; conditions: P. falciparum in erythrocytes, SYBR Green DNA, 72 h; series mostly up to 12.8 µM
In short: as §1

[4] = tested on: CP211; conditions: P. falciparum in erythrocytes, SYBR Green DNA, 72 h; series mostly up to 12.8 µM
In short: as §1

[5] = tested on: CP215; conditions: P. falciparum in erythrocytes, SYBR Green DNA, 72 h; series mostly up to 28.7 µM
In short: as §1

[6] = tested on: CP217; conditions: P. falciparum in erythrocytes, SYBR Green DNA, 72 h; series mostly up to 12.8 µM
In short: as §1

[7] = tested on: CP250; conditions: P. falciparum in erythrocytes, SYBR Green DNA, 72 h; series mostly up to 12.8 µM
In short: as §1

[8] = tested on: CP252; conditions: P. falciparum in erythrocytes, SYBR Green DNA, 72 h; series mostly up to 12.8 µM
In short: as §1

[9] = tested on: CP256; conditions: P. falciparum in erythrocytes, SYBR Green DNA, 72 h; series mostly up to 12.8 µM
In short: as §1

[10] = tested on: CP269; conditions: P. falciparum in erythrocytes, SYBR Green DNA, 72 h; series mostly up to 12.8 µM
In short: as §1

[11] = tested on: CP325; conditions: P. falciparum in erythrocytes, SYBR Green DNA, 72 h; series mostly up to 12.8 µM
In short: as §1

[12] = tested on: CP329; conditions: P. falciparum in erythrocytes, SYBR Green DNA, 72 h; series mostly up to 12.8 µM
In short: as §1

[13] = tested on: ECU; conditions: P. falciparum in erythrocytes, SYBR Green DNA, 72 h; series mostly up to 12.8 µM
In short: as §1

[14] = tested on: FAB9; conditions: P. falciparum in erythrocytes, SYBR Green DNA, 72 h; series mostly up to 12.8 µM
In short: as §1

[15] = tested on: N140; conditions: P. falciparum in erythrocytes, SYBR Green DNA, 72 h; series mostly up to 12.8 µM
In short: as §1

[16] = tested on: P93_24; conditions: P. falciparum in erythrocytes, SYBR Green DNA, 72 h; series mostly up to 12.8 µM
In short: as §1

[17] = tested on: PAD; conditions: P. falciparum in erythrocytes, SYBR Green DNA, 72 h; series mostly up to 12.8 µM
In short: as §1

[18] = tested on: PC15; conditions: P. falciparum in erythrocytes, SYBR Green DNA, 72 h; series mostly up to 12.8 µM
In short: as §1

[19] = tested on: PC26; conditions: P. falciparum in erythrocytes, SYBR Green DNA, 72 h; series mostly up to 12.8 µM
In short: as §1

[20] = tested on: SC27B; conditions: P. falciparum in erythrocytes, SYBR Green DNA, 72 h; series mostly up to 12.8 µM
In short: as §1

Measured: Potency

C[C@@H]1CCC[C@H](C)N1NC(=O)c1ccc(Cl)c(S(N)(=O)=O)c1
inactive: [1] | [2] | [3] | [4] | [5] | [6] | [7] | [8] | [9] | [10] | [11] | [12] | [13] | [14] | [15] | [16] | [17] | [18] | [19] | [20]

O=C(Cc1cccs1)NC1C(=O)N2C(C(=O)[O-])=C(C[n+]3ccccc3)CSC12 (stereo not given)
inactive: [1] | [2] | [3] | [4] | [5] | [6] | [7] | [8] | [9] | [10] | [11] | [12] | [13] | [14] | [15] | [16] | [17] | [18] | [19] | [20]

C[N+](C)(C)CC(O)CC(=O)O (stereo not given)
inactive: [1] | [2] | [3] | [4] | [5] | [6] | [7] | [8] | [9] | [10] | [11] | [12] | [13] | [14] | [15] | [16] | [17] | [18] | [19] | [20]

CN1[C@@H]2CC[C@H]1CC(OC(=O)[C@@H](O)c1ccccc1)C2 (stereo not given in full)
inactive: [1] | [2] | [3] | [4] | [5] | [6] | [7] | [8] | [9] | [10] | [11] | [12] | [13] | [14] | [15] | [16] | [17] | [18] | [19] | [20]

CN1CCCC[C@@H]1CCN1c2ccccc2Sc2ccc(S(C)=O)cc21 (stereo not given in full)
inactive: [1] | [2] | [3] | [4] | [5] | [6] | [7] | [8] | [9] | [10] | [11] | [12] | [13] | [14] | [15] | [16] | [17] | [18] | [19] | [20]
